KCNQ2 block: rat KCNQ2 potassium channel inhibitors, primary screen, cell-based, CHO-K1, FluxOR thallium flux, B-score; Potassium voltage-gated channel subfamily KQT member 2 (Rattus norvegicus), O88943; 20 min; active compounds read low; B-score at 10 µM; actives 1.1% (n = 310,000);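 active means fluorescence ratio B-score at most minus 3 library SDs, with starting brightness B-score within 2 library SDs, cut at about -5.5 in these data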
Target sequence (O88943 whole entry, looked up): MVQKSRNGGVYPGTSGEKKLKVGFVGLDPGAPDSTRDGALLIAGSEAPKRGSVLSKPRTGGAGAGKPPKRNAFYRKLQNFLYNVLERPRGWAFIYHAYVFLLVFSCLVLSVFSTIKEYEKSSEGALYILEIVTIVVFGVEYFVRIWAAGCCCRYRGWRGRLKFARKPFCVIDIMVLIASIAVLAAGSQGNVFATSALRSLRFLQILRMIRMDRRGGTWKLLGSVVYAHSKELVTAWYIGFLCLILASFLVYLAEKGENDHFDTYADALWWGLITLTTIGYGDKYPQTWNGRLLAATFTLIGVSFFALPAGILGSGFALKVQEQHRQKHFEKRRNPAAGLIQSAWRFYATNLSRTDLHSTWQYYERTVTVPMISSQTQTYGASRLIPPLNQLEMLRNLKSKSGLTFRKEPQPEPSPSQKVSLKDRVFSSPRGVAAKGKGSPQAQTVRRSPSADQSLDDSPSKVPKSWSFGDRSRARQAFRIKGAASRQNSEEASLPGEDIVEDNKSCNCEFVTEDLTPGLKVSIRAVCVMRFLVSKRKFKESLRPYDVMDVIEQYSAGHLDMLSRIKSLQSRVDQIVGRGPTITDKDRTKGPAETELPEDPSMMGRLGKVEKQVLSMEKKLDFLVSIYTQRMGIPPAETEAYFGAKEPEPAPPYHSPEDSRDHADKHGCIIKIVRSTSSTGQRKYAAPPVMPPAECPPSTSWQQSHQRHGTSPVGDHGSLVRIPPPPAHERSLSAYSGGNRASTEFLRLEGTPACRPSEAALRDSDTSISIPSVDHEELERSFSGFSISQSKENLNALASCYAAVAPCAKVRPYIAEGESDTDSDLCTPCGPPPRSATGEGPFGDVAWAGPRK
KCNQ2 pot: potentiators of rat KCNQ2 potassium channel | Potassium voltage-gated channel subfamily KQT member 2 (Rattus norvegicus), O88943 | CHO-K1 KCNQ2, FluxOR thallium flux fluorescence; active compounds read high | B-score at 10 µM | actives 0.54% (n = 310,000);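 active means fluorescence ratio B-score at least 3 SD of library B-scores, with initial fluorescence B-score within 3 of them, cut at about 5.3 in these data; same plate scores as AID 2156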;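 further: B-score of peak minus minimum over baseline fluorescence ratio after K+ and Tl+ stimulus; positive B-score means potentiation of KCNQ2 with more thallium influx and brighter signal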
Kir21 conf inh: mouse Kir2.1 channel blockers, retest, confirmation, cell-based, FluxOR thallium flux, duplicate; shares compounds with KCNQ2 pot; Kir2.1-expressing cells, FluxOR thallium flux fluorescence; active compounds read low; Tl flux remaining, % of negative control (active compounds read low), % at 10 µM; actives 41% (n = 2,300);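 active means Primary-screen hit whose thallium flux fell at least 3 control SD below untreated wells in both duplicates, with normal baseline fluorescence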;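 further: 0% = blank wells without stimulus and 100% = stimulated no-compound controls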
HEK293 Tl flux: counter-screen for Kir2.1 inhibitors: effect in parental HEK293 cells; shares compounds with KCNQ2 pot; FluxOR thallium flux fluorescence; 0% = unstimulated blank wells; FluxOR signal as % of negative control (100 = no effect), % at 10 µM; actives 19% (n = 2,300); AID 2105;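 active means dye signal at least 3 control SD above or below untreated wells in both duplicates, raw fluorescence within 3, either direction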;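 further: percent is based on the flux ratio of peak minus minimum fluorescence over baseline F0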
CHO-K1 Tl ctr: nonspecific thallium flux increase in parental CHO-K1, confirmation, counter-screen for KCNQ2 potentiator project, cell-based, FluxOR thallium flux, duplicate; shares compounds with KCNQ2 pot; parental CHO-K1 cells, FluxOR thallium flux fluorescence; zero = vehicle mean+3SD, 100% = vehicle-minus-blank window; activity increase over 3SD of controls, % at 10 µM; actives 43% (n = 1,200); AID 2282, 2010;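 active means signal rise of at least 3 SD above the untreated control mean, in both duplicate wells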;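 further: counter screen of KCNQ2 potentiator hits so any rise reflects channel-independent effects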
KCNQ1 sel pot: human KCNQ1 channel potentiation off-target, confirmation, selectivity assay for KCNQ2 potentiator project, cell-based, CHO, FluxOR thallium flux; shares compounds with KCNQ2 pot; CHO KCNQ1 stable, FluxOR thallium flux fluorescence; beyond 3SD, as % of vehicle-control signal; activation over 3SD threshold, % at 10 µM; actives 28% (n = 1,200);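 active means fluorescence ratio rise of at least 3 SD of vehicle wells above their mean, in both replicate wells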;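 further: 0% = vehicle mean plus 3 SD and 100% = vehicle minus unstimulated blank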
KCNQ2 pot conf: rat KCNQ2 channel potentiators, confirmation, cell-based, CHO, FluxOR thallium flux, duplicate | shares compounds with KCNQ2 pot | CHO-KCNQ2 cells, FluxOR thallium flux fluorescence | potentiation, less the hit threshold, % at 10 µM | actives 68% (n = 1,200);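 active means fluorescence ratio rising 3 SD or more over the vehicle control mean in both replicates, plus primary screen hit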;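 further: peak minus minimum thallium fluorescence divided by baseline after K/Tl stimulus; 0% = vehicle mean plus 3 SD and 100% = vehicle minus unstimulated blank difference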
Kir21 spec: mouse Kir2.1 channel activation off-target, confirmation, selectivity assay for KCNQ2 potentiator project, cell-based, HEK293, FluxOR thallium flux | shares compounds with KCNQ2 pot | HEK293 Kir2.1, FluxOR thallium flux fluorescence | activity over 3SD threshold, % at 10 µM | actives 2% (n = 1,200);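 active means fluorescence ratio rise of at least 3 SD above the vehicle-control mean, seen in both replicates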;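 further: 0% = vehicle mean plus 3 SD and 100% = vehicle minus no-stimulus blank window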
KCNQ2 W236L MoA: potentiators of retigabine-insensitive KCNQ2 W236L, mechanism study for KCNQ2 potentiator project, cell-based, rat KCNQ2 W236L, CHO, automated patch clamp | current increase over 3SD of negative controls (%), active compounds read high, % at 25 µM | shares compounds with KCNQ2 pot | actives 10% (n = 940) | automated patch clamp current | AID 2558, 2010;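 active means current increase at least 3 SD of the untreated controls above them in both duplicate recordings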
Active calls of the source: *; i = inactive; · = no result given. This is a sample that favours compounds with a hit; in the whole collection about 1.6% have one here.

SMILES	KCNQ2 block	KCNQ2 pot	Kir21 conf inh	HEK293 Tl flux	others
CCN(CC)c1ccc(Nc2nc(N3CCOCC3)c3ccccc3n2)cc1	i	·	·	·
O=[N+]([O-])c1ccccc1NC1CCN(Cc2ccccc2)CC1	i	0.74	33.0%*	i
O=C(CCc1ccccc1)N1CCN(c2ccc([N+](=O)[O-])cc2)CC1	i	·	·	·
CC1=NN(C(=O)c2ccccc2C)C(O)(c2ccc(Cl)cc2)C1 (centres undefined)	i	11.1*	i	i	CHO-K1 Tl ctr=21.8*;KCNQ1 sel pot=-15.5;KCNQ2 pot conf=-13.7;Kir21 spec=-34.5
O=S(=O)(/N=C/c1c(O)ccc2ccccc12)c1cccs1	i	5.76*	i	i	CHO-K1 Tl ctr=-7.0;KCNQ1 sel pot=-27.2;KCNQ2 pot conf=-16.1;Kir21 spec=-35.8
Cc1ccc(/C=C/C(=O)C2C(=O)c3ccccc3C2=O)cc1	i	7.26*	i	146.0%*	CHO-K1 Tl ctr=-18.4;KCNQ1 sel pot=-18.6;KCNQ2 pot conf=-2.3;Kir21 spec=-32.2;KCNQ2 W236L MoA=i
CN(CCOc1ccccc1)CC(=O)Nc1ccc([N+](=O)[O-])cc1Cl	i	·	·	·
Cc1ccc(C)c(N2CCN(C(=O)COc3cc(=O)n(C)c4ccccc34)CC2)c1	i	·	·	·
CC1=C(/C=C/C(=O)O)C(C)(C)CCC1	i	0.54	·	·
COc1ccc(CNC(=O)C2CCCN(S(=O)(=O)c3ccccc3)C2)cc1 (centres undefined)	i	·	·	·
COc1cccc(-c2cc(C(F)(F)F)n3ncc(C(=O)N4CCc5ccccc5C4)c3n2)c1	i	·	·	·
O=C(CSc1nnc(-c2ccncc2)n1Cc1ccco1)OC1CCCCC1	i	·	·	·
Cc1ccc(Nc2cc(C)nn2-c2nc(C)cc(=O)[nH]2)cc1	i	17.4*	i	269.0%*	CHO-K1 Tl ctr=59.7*;KCNQ1 sel pot=44.6*;KCNQ2 pot conf=41.8*;Kir21 spec=-29.6;KCNQ2 W236L MoA=i
COCc1ccc(C(=O)N(C)C2CCCN(Cc3ccccc3F)C2)o1 (centres undefined)	i	2.16	·	·
CCC1(CC)Cc2ccccc2-c2nc(-c3ccccc3)oc(=O)c21	i	·	·	·
S=c1[nH]c(-c2ccccc2)cs1	i	11.2*	i	147.0%*	CHO-K1 Tl ctr=9.5*;KCNQ1 sel pot=-15.0;KCNQ2 pot conf=65.7*;Kir21 spec=-39.1;KCNQ2 W236L MoA=i
CN(CC(O)COc1ccc(OCC(O)CN(C)C2CCCCC2)cc1)C1CCCCC1 (centres undefined)	i	0.08	·	·
COc1ccc(C(CNC(=O)c2ccc(S(=O)(=O)N3CCCC3)cc2)N2CCOCC2)cc1 (centres undefined)	i	·	·	·
COc1ccc(OCC(=O)Nc2c(C(=O)N(CCN(C)C)Cc3ccco3)oc3ccccc23)cc1	i	·	·	·
COCCNC(=O)/C(C#N)=C/c1ccc(OC(=O)c2cccs2)c(OC)c1	i	·	i	i
COc1ccc(CN(CC2CCC(C(=O)O)CC2)C(=S)Nc2ccc(C)c(Cl)c2)cc1 (centres undefined)	i	·	·	·
Cc1c(NS(=O)(=O)c2ccc(NC(=O)CCC(=O)O)cc2)c(=O)n(-c2ccccc2)n1C	i	·	·	·
CCCCN(C(=O)c1cccc(S(=O)(=O)N2CC(C)OC(C)C2)c1)c1c(N)n(CC(C)C)c(=O)[nH]c1=O (centres undefined)	i	0.01	·	·
O=c1c2cc(Br)ccc2nc(-c2ccccc2)n1O	i	7.79*	i	425.5%*	CHO-K1 Tl ctr=-16.4;KCNQ1 sel pot=-15.5;KCNQ2 pot conf=49.5*;Kir21 spec=-8.8;KCNQ2 W236L MoA=i
CCOC(=S)NC(=O)c1sc2ccccc2c1Cl	i	21.5*	i	355.5%*	CHO-K1 Tl ctr=-2.0;KCNQ1 sel pot=-5.5;KCNQ2 pot conf=61.8*;Kir21 spec=-37.1;KCNQ2 W236L MoA=i
SMILES	KCNQ2 block	KCNQ2 pot	Kir21 conf inh	HEK293 Tl flux	others
Cc1ccc(/C=C2\SC(=O)N(CCNC(=O)C3CSC4(C)CCC(=O)N34)C2=O)cc1 (centres undefined)	i	·	·	·
CCN(CC)c1ccc(NC(=O)C2CCCC2)cc1	i	3.54	·	·
COc1ccc(OCc2cc(C(=O)N(C)C(C)c3ccon3)no2)c(Cl)c1 (centres undefined)	i	0.9	·	·
Cc1c(C(=O)N2CCC[C@H]2C(N)=O)oc2c(F)cccc12	i	·	·	·
Cc1cc(Br)cc2cn[nH]c12	i	0.25	·	·
Cc1ccc(S(=O)(=O)NCCSc2nnnn2-c2cc(C)ccc2C)cc1	i	0.86	·	·
NS(=O)(=O)c1ccc(CCNCc2cc(Cl)ccc2OCc2ccccc2)cc1	i	1.72	·	·
Cc1ccc(C2CC(=O)NC(SCc3ccccc3)=C2C#N)o1 (centres undefined)	i	·	43.5%*	i
CC(C)c1ccc(NC(=O)N2CCN(S(=O)(=O)c3ccccc3)CC2)cc1	i	7.33*	·	·	CHO-K1 Tl ctr=-15.2;KCNQ1 sel pot=-20.0;KCNQ2 pot conf=-6.4;Kir21 spec=-51.3;KCNQ2 W236L MoA=i
COc1ccc(/C=N/NC(=O)c2cccc3ccccc23)c(OC)c1OC	i	2.25	·	·
Cc1nc(NCCc2cnc[nH]2)c2oc3ccccc3c2n1	i	0.94	·	·
CC(=O)Nc1nc(-c2cccc3ccccc23)cs1	i	0.01	·	·
CCc1nc(SCC(=O)NCCc2ccccc2)c2c(=O)n(C)c(=O)n(C)c2n1	i	0.86	·	·
COc1ccccc1/C=C/CN1CCCC(CO)(Cc2cccc(Cl)c2)C1 (centres undefined)	i	·	·	·
O=C(Nc1ccccc1)C(Cl)C(=O)c1ccccc1 (centres undefined)	i	·	66.5%*	70.0%*
COC(=O)CSc1nc2c(c(-c3ccc(O)cc3)c1C#N)CCCC2	i	·	·	·
O=C(Nc1c2c(nn1-c1cccc(Cl)c1)CS(=O)(=O)C2)c1ccc2c(c1)OCO2	i	1.46	·	·
O=C(CSc1nnc(-c2c[nH]c3ccccc23)o1)N(Cc1ccccc1)c1ccc(F)cc1	i	·	·	·
O=C(Nc1ccc(Cl)cc1)C(Cl)C(=O)c1ccccc1 (centres undefined)	i	0.25	69.5%*	i
CC1CCc2c(sc3[nH]c(=S)n(C)c(=O)c23)C1 (centres undefined)	i	20.1*	i	396.0%*	CHO-K1 Tl ctr=54.4*;KCNQ1 sel pot=-19.4;KCNQ2 pot conf=68.6*;Kir21 spec=-9.0;KCNQ2 W236L MoA=i

Source: PubChem (Johns Hopkins Ion Channel Center)
